Compound activity: PubChem BioAssay, several laboratories
CYP2C19 act – increases human CYP2C19 enzyme activity; P33261; recombinant CYP2C19, luciferin-H EGE luminescence; hits give high values; 0 = fully inhibited enzyme, 1 = untreated enzyme; activation factor at 5 µM; 96,000 tested, under 10 active;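 active = activation factor of at least 2 at 5 µM in the primary screen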
CYP2C9 act – activators of human CYP2C9; activation factor at 5 µM; 96,000 tested, 1.4% active; recombinant CYP2C9, luciferin-H conversion, luminescence; hits give high values; factor 1 = untreated enzyme, 0 = blocked; AID 1024; P11712;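 active = activation factor of 2 or more for CYP2C9 at a 5 µM dose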
CYP2C19 inhib – inhibitors of human CYP2C19; CYP2C19 Supersomes, luciferin-H EGE luminescence, 30 min; 96,000 tested, 21% active; AID 778; P33261; inhibition, % at 5 µM;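 active = CYP2C19 inhibition above a set limit at 5 µM in the primary screen, cut at about 50% in these data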
Cav32 inh – human Cav3.2 channel inhibition, primary screen; Cav3.2-expressing cells, Fluo-4 calcium fluorescence FDSS; hits give low values; AID 449739; 100,000 tested, 4% active; B-score at 10 µM;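 active = single-dose well whose peak fluorescence ratio is a statistical outlier from its plate by either plate-standardised score or position-corrected B-score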
CYP2C9 inh – blocks human cytochrome P450 2C9 | P11712 | CYP2C9 Supersomes, luciferin-H conversion, luminescence | inhibition, % at 5 µM | 96,000 tested, 20% active | AID 777;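 active = blocking of liver enzyme CYP2C9 beyond about 50% at 5 µM, limit read from the data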
Each line names hits and unclear results; the compound was inactive in the other large screens. Sampled rows, rich in hits. Any-hit rate of the full collection: about 27%.

O=C(Nc1ccccc1)C1=C[C@@H](c2ccc(C(F)(F)F)cc2)C[C@@H](OCCCCO)O1	none (no result: CYP2C19 act, CYP2C9 act, CYP2C19 inhib, CYP2C9 inh)
Cc1ccc(-c2noc(CCC(=O)NCCN3CCOCC3)n2)cc1	none
CCOc1ccc(-c2nnc(SCc3nnc(-c4ccccc4)o3)n2-c2ccccc2F)cc1	none
O=c1cc(Cl)[nH]c(=O)n1CCNc1ncc(C(F)(F)F)cc1Cl	CYP2C19 inhib 68, CYP2C9 inh 100
CCCNC(=O)N1C2=NC(C(=O)OC)=C(C(=O)OC)[C@@H]3N(Cc4ccccc4)c4ccccc4[C@]23C[C@H]1CO	none (no result: CYP2C19 act, CYP2C9 act, CYP2C19 inhib, CYP2C9 inh)
CCc1nn(C(C)C(=O)NCCN2CCN(c3cccc(C)c3C)CC2)c(=O)c2cc3occc3n12 (stereo not drawn)	none
O=C(OCCN1C(=O)c2ccccc2C1=O)c1cccc(OC(F)F)c1	CYP2C19 inhib 90
Cc1ccc(NC(=S)Nc2ccc(Br)cc2)cc1	CYP2C19 inhib 89 (no result: Cav32 inh)
CN(C)c1cccc(NC(=O)CCc2ccccc2)c1	CYP2C19 inhib 95
O=C(NCc1ccco1)C1CCN(S(=O)(=O)N2CCC3(CC2)OCCO3)CC1	CYP2C9 inh 84
CCOC(=O)c1cnc(SCCc2ccccc2)nc1N	none
CCOC(=O)Cn1cc(C(=O)c2cccs2)c2ccccc21	CYP2C19 inhib 96.8, CYP2C9 inh 94.5
CCC(Sc1nc2n[nH]c(C)c2c(=N)n1-c1cc(Cl)ccc1C)C(=O)N1CCOCC1 (stereo not drawn)	none (no result: CYP2C19 act, CYP2C9 act, CYP2C19 inhib, CYP2C9 inh)
CC(=O)Nc1nonc1-n1nnc(C(=O)NCc2ccccc2)c1C	CYP2C19 inhib 83, CYP2C9 inh 70
Cc1nnc(SCCc2ccccc2)[nH]c1=O	CYP2C9 inh 56
NC(=O)[C@@H]1CCCNc2c(F)cc([N+](=O)[O-])cc2C(=O)N[C@@H](CCC(=O)O)C(=O)N[C@@H](CO)C(=O)N1	none (no result: CYP2C19 act, CYP2C9 act, CYP2C19 inhib, CYP2C9 inh)
Cc1cccc(OCC(=O)N2CCN(C(=O)c3cccs3)CC2)c1	CYP2C19 inhib 62, CYP2C9 inh 59
COc1ccc(S(=O)(=O)N2CCN(CC(=O)Nc3ccc(C)c(F)c3)CC2)cc1	CYP2C19 inhib 82, Cav32 inh -4.2
Cc1ccc(C(=O)Nc2cccc(C(=O)O)c2)cc1	CYP2C19 inhib 87, CYP2C9 inh 54
Cc1ccc(NC(=S)NNC(=S)NCc2ccccc2)cc1	CYP2C9 inh 94
Cc1ccc(S(=O)(=O)NCC(=O)OCC(=O)Nc2ncc(Cl)cc2Cl)cc1	none
CCOC(=O)c1c(N2C(=O)Nc3cc(Cl)c(Cl)cc3N2O)sc2c1CCCCC2	Cav32 inh -3.9, CYP2C9 inh 70
CC(=O)COc1ccc2c3c(c(=O)oc2c1C)CCCCC3	CYP2C19 inhib 82.7
Cc1cc(NC(=O)c2cccc(F)c2)ncc1NC(=O)c1ccco1	CYP2C19 inhib 96, CYP2C9 inh 63
Cc1ccc(S(=O)(=O)N2CCC(C(=O)N[C@H](C(=O)N3CCN(C)CC3)C(C)C)CC2)cc1	none
NC(=O)CNC(=O)C1CCCc2c1[nH]c1ccc(Cl)cc21 (stereo not drawn)	CYP2C9 inh 50
COCCNC(=O)c1ccc2c(=O)n(Cc3ccco3)c(SCC(=O)NC3CCCCC3)nc2c1	none
CC(=O)C(=Nc1ccc(Cl)cc1Cl)NNc1cccc(Cl)c1	CYP2C19 inhib 99, CYP2C9 inh 100
c1ccc(Cn2ncc3c2ncn2c(-c4ccncc4)nnc32)cc1	CYP2C19 inhib 85.3 (no result: Cav32 inh)
COC(C(=O)Nc1ccc(F)cc1)c1ccccc1 (stereo not drawn)	none (no result: CYP2C19 act, CYP2C9 act, CYP2C19 inhib, CYP2C9 inh)
Cc1cc(Cl)c(S(=O)(=O)Nc2ccc3c(c2)OCCO3)cc1OCC(=O)NC1CCCCC1	none
Cc1ccc(C(=O)CSc2nnc(COc3cc(C)cc(C)c3)o2)cc1	none
CCCCOC(=O)n1c(SCC(=O)N(CC)CC)nc2ccccc21	CYP2C9 inh 86
O=C(CN1C(=O)CCC1=O)Nc1nc(-c2cccs2)cs1	none
CCCNC(=O)N1CCN(S(=O)(=O)c2ccc(C)c(C)c2)CC1	none (no result: CYP2C19 act, CYP2C9 act, CYP2C19 inhib, CYP2C9 inh)
Cc1ccccc1NS(=O)(=O)c1ccc(C)c(C(N)=O)c1	CYP2C19 inhib 89.8
CCOC(=O)C1CCCN(S(=O)(=O)c2ccc(Br)c(OC)c2)C1 (stereo not drawn)	CYP2C19 inhib 71
O=C(NCc1ccc(OC(F)(F)F)cc1)C1CC(c2cccc(F)c2)=NO1 (stereo not drawn)	Cav32 inh -3.2 (no result: CYP2C19 act, CYP2C9 act, CYP2C19 inhib, CYP2C9 inh)
COc1ccc(OC)c(S(=O)(=O)Nc2ccccc2C)c1	CYP2C19 inhib 87
CNc1ccccc1C(C)(C)c1cc(-c2ccco2)n[nH]1	CYP2C19 inhib 54
CCOC(=O)c1c(C)sc(Sc2ccc(Cl)cc2[N+](=O)[O-])c1OC	CYP2C19 inhib 81
CCC1Oc2ccc(C)cc2N(CC(=O)N(Cc2ccc(C)o2)C2CC(C)(C)NC(C)(C)C2)C1=O (stereo not drawn)	none (no result: CYP2C19 act, CYP2C9 act, CYP2C19 inhib, CYP2C9 inh)
COc1ccc(NC(=S)N/N=C2/CCCc3c(C)cc(C)cc32)cc1	none
COc1ccc(CNC(=O)[C@H](C)NC(=O)C2CCN(S(=O)(=O)c3ccc(C)cc3)CC2)cc1	none
COCCOC(=O)C1=C(C)NC2=C(C(=O)CCC2)C1c1ccc2c(c1)OCO2 (stereo not drawn)	CYP2C19 inhib 84, CYP2C9 inh 96
COC(=O)c1cnc2c(C(F)(F)F)cccc2c1OC	none
COCCOC(=O)C1=C(C)NC2=C(C(=O)CC(C)(C)C2)C1c1cc2c(cc1Br)OCO2 (stereo not drawn)	CYP2C19 inhib 94, CYP2C9 inh 81
COc1ccc(/C=C/C(=O)Nc2cc(C(F)(F)F)ccc2Cl)cc1	CYP2C9 act 2
Cc1ccc(S(=O)(=O)Cn2nnnc2C(c2ccc(F)cc2)N2CCC(C(N)=O)CC2)cc1 (stereo not drawn)	none
CCC(=O)c1ccc(N2CCCCCC2)c(F)c1	CYP2C19 inhib 68.3, CYP2C9 inh 52.3
COc1cccc(OC)c1C(=O)Nc1ccc(N2CCN(S(C)(=O)=O)CC2)cc1	none
COc1ccc(OC)c(-c2cc(C(=O)NCCN3CCOCC3)no2)c1	none
COc1ccc(C(=O)Nc2cccc(-c3cnc4ccccc4n3)c2)cc1	none (no result: CYP2C19 act, CYP2C9 act, CYP2C19 inhib, CYP2C9 inh)
CC(C)N(C(=O)CSc1nnc(Cn2nnc3ccccc32)n1C)C(C)C	none
Cc1ccc2c(c1)C(O)(CC(=O)c1ccc3c(c1)OCO3)C(=O)N2 (stereo not drawn)	CYP2C19 inhib 58
N#Cc1c2n(c3c(=O)n(Cc4ccccc4)cnc13)CCCC2	CYP2C19 inhib 98, CYP2C9 inh 82
CC(NC(=O)c1ccccc1Cl)C1COc2ccccc2O1 (stereo not drawn)	none (no result: CYP2C19 act, CYP2C9 act, CYP2C19 inhib, CYP2C9 inh)
CC1=Nc2ccccc2/C1=C/c1sc(=O)n(CC(=O)N2CCCC2)c1O	none
Cn1c(OCc2cccnc2)nc2c1c(=O)n(Cc1ccc(Br)cc1)c(=O)n2C	CYP2C19 inhib 68, CYP2C9 inh 68 (no result: Cav32 inh)
O=C(NCc1ccccc1C(F)(F)F)C1CC(c2ccc(C(F)(F)F)cc2)=NO1 (stereo not drawn)	none (no result: CYP2C19 act, CYP2C9 act, CYP2C19 inhib, CYP2C9 inh)
COc1cc(NC(=O)C2CCCN2C(=O)C2CCC(C)CC2)cc(OC)c1OC (stereo not drawn)	none
COc1ccc2[nH]c(=O)c(C(c3nnnn3C(C)(C)C)N(Cc3ccco3)CC3CCCO3)cc2c1 (stereo not drawn)	none
